Source: PubChem BioAssay
Sampled rows, rich in hits. Any-hit rate of the full collection: about 7.3%.
FLuc counter: qHTS profiling assay for firefly luciferase inhibitor/activator using purifed enzyme and Km concentrations of substrates (counterscreen for miR-21 project). 360,000 compounds, 6.9% hits. purified FLuc, Km substrates, luminescence inhibition. Luciferin 4-monooxygenase (Photinus pyralis), P08659. Potency, µM (doses to about 57.5 µM), inactives show at the highest dose activity change, negative = inhibition, usual class: inhibitors;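 further: plate controls were vehicle for no effect and reference inhibitor for full effect; nearly all actives have a fitted effect of over 55% in size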
Target sequence (P08659 whole entry, looked up): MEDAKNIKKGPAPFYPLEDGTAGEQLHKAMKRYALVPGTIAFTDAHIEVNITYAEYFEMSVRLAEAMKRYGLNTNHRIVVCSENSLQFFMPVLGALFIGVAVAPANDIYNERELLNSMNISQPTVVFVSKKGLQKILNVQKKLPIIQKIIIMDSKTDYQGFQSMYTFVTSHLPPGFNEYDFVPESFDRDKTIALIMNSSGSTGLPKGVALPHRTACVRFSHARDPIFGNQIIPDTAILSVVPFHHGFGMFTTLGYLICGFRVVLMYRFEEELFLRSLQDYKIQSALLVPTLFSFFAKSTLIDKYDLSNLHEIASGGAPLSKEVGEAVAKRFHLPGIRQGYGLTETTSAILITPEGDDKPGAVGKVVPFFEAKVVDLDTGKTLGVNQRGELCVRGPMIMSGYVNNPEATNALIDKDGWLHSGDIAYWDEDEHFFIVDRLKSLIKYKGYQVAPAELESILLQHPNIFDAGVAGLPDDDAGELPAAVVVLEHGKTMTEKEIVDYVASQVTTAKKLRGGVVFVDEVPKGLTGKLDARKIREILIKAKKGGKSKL
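Purified P. pyralis luciferase (10nM final) with 10uM D-luciferin and 10uM ATP (Km levels) in 50mM Tris acetate pH 7.5, 10mM Mg acetate, 0.01% Tween-20, 0.05% BSA; qHTS 6-point titration, ~60 µM downward; luminescence read.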
KinaseGlo FLuc: Counterscreen for Luciferase (Kinase-Glo TM) Inhibition; Luciferin 4-monooxygenase (Photuris pensylvanica), Q27757; Kinase-Glo luciferase, ATP luminescence, 8 min; Potency, µM (top dose mostly 38.3 µM), inactives show at the highest dose activity change, negative = inhibition, actives largely listed as inhibitors; 200,000 compounds, 0.28% hits; further: on the % scale 0 is the no-effect control and ±100 the full control effect; nearly all actives have a fitted effect of over 60% in size
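Substrate mix (final 50 mM imidazole pH 7.2, 50 mM KCl, 7 mM MgCl2, 10 uM ATP, 0.01% Tween 20, 0.05% BSA) plus pin-tool compound, then Kinase-Glo detection mix; 8 min ambient, luminescence read.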
Rab9 promoter act: qHTS Assay for Rab9 Promoter Activators; 320,000 compounds, 2.8% hits; Huh7 Rab9 promoter-luciferase reporter, luminescence, 24 h; Potency, µM (titrated, usually from 9.22 µM), without a hit: at the highest dose activation, negative = inhibition, actives largely listed as activators; further: % of control where 0% means no effect; nearly all actives have a fitted effect of over 60% in size
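Cells were plated at 1500 per well in reduced-serum medium with 10% FBS and left 2 h. Compound in DMSO was then added for 24 h at 37 °C. Reporter signal was read by luminescence after 10 min with luciferase detection reagent.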
NPC1 promoter act: qHTS Assay for NPC1 Promoter Activators. Huh7 NPC1 promoter luciferase reporter, 24 h. 320,000 compounds, 2.4% hits. Potency, µM (titrated, usually from 9.22 µM), for inactives: top-dose activation, most hits filed as activators; further: % of control where 0% means no effect; nearly all actives have a fitted effect of over 60% in size
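Readout is luciferase luminescence, reflecting NPC1 promoter activation in stably transfected Huh7 cells after 24 h compound exposure at 37 °C in reduced-serum medium with 10% FBS.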
SMN2 splice enh: qHTS Assay for Enhancers of SMN2 Splice Variant Expression. 210,000 compounds, 2.8% hits. AID 1458, 2008. HEK293 SMN2-luciferase splicing reporter, luminescence, 30-36 h. Potency, µM (titrated, usually from 46.1 µM), for the others: top-dose activity change, positive = activation, hits mostly activators; further: % of control where 0% means no effect; nearly all actives have a fitted effect of over 55% in size
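qHTS luciferase splicing reporter: luminescence rises when SMN2 exon 7 is included in transfected HEK293 cells. Compound exposure lasted 30-36 h at 37C, with 4.5 mM final sodium butyrate as control, followed by a ONE-Glo read.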
Starred values were filed as active, the others as inactive; ? = inconclusive; / = not tested or not shown; [ ] = another dose, or the depositor's remark. The call rests on the fitted dose curve; in most records, active means well fitted curve in the direction sought with a large enough effect; inconclusive means small, poorly fitted or top-dose-only effect, or another doubt; inactive means no such curve, though single readings can be large; an effect the other way counts as inactive or inconclusive. Potency means the concentration at half of the fitted maximal effect.

SMILES | FLuc counter | KinaseGlo FLuc | Rab9 promoter act | NPC1 promoter act | SMN2 splice enh
O=c1c2ccccc2nnn1COc1cccc2ccccc12 | 17µM* | 0% | 4µM* | ? | 18%
Cc1cc(/C=N/NC(=O)c2cccc(F)c2)c(C)n1-c1ccccc1 | 1.2µM* | -7% | 1.6µM* | 3.2µM* | 27%
CCCNC(=O)c1oc2ccc3c(c2c1C)C=CC(C)(C)O3 | 11µM* | / | 3.5µM* | ? | /
Cc1oc2ncn(CC(C)C)c(=O)c2c1C(=O)N1CCN(c2ccc(F)cc2)CC1 | -1% | / | / | / | /
COc1ccc2c(c1)CC(C(=O)NCCc1ccc(S(N)(=O)=O)cc1)CO2 (centres undefined) | 5% | / | / | / | /
CCC(CC)c1nn2c(=O)cc(COc3ccc(NC(=O)c4ccccc4Cl)cc3)nc2s1 | -15% | / | / | / | -6%
Cc1csc(NC(=O)c2cc3c(s2)-c2ccccc2OC3)n1 | ? | 1% | ? | 3.5µM* | ?
CNC(=O)Nc1ccc2nc(C)sc2c1 | ? | -4% | 20% | 8% | /
O=C(NCc1ccccc1)c1cccc(COc2ccc3c(c2)CCC3)c1 | 1.3µM* | 3% | 0.35µM* | 0.35µM* | 1.3µM*
Cc1ccc(S(=O)(=O)c2nnn(CC(=O)Nc3ccccc3C)c2N)cc1C | 3% | / | / | / | 3%
O=[N+]([O-])c1ccccc1-c1cc(-c2ccccc2O)n[nH]1 | 8.5µM* | -4% | ? | 14% | 3.5µM*
Cc1ccc(Nc2cc(C)nc(NCc3ccccc3)n2)cc1 | -16% | -2% | -4% | -5% | -25%
O=S(=O)(N1CCCCC1)N1CCN(CC(O)COc2ccc3cc(Br)ccc3c2)CC1 (centres undefined) | 0% | 0% | -12% | -6% | -53%
NC(=O)c1cc2ccc(O)cc2oc1=Nc1ccccc1 | -12% | -3% | 17% | ? | -7%
Cc1cc(=O)[nH]c(SCC(=O)Nc2nc3ccccc3s2)n1 | ? | 3% | -1% | 1% | -21%
CCCCOC(=O)c1ccc(NC(=O)c2nn(C)cc2Br)cc1 | 21µM* | -1% | 5% | 7% | 9%
CCN(CC)C(=O)C1CCN(C(=O)c2cnn(-c3ccccc3)c2-n2cccc2)CC1 | 3% | / | / | / | -14%
CN(C)c1ccc(Nc2nc(-c3cccnc3)cs2)cc1 | 0.43µM* | -16% | 0.89µM* | 3.5µM* | 16µM*
Cc1nnc(Oc2ccccc2)c2ccccc12 | ? | 1% | 15% | -3% | -17%
O=Cc1c(-c2ccccc2)cc2oc3ccccc3cc1-2 | 0.76µM* | / | 3.5µM* | 26% | /
CNc1nc(-c2ccc3c(c2)CCN3C(=O)c2ccc(F)cc2)cs1 | 12µM* | -4% | ? | 25% | 2%
Nc1nc(-c2ccc3ccccc3c2)cs1 | 3.8µM* | -6% | 0.79µM* | 3.2µM* | 11µM*
O=C(N/N=C/C(Br)=C/c1ccccc1)c1cccnc1 | 13µM* | / | 12% | 1% | /
O=C(COc1ccccc1Cl)N1CCc2ccccc2C1 | ? | / | 28% | 15% | /
COC(=O)c1ccc(NC(=O)Nc2ccc3c(c2)nc(C)n3C)cc1 | ? | -2% | ? | ? | /
SMILES | FLuc counter | KinaseGlo FLuc | Rab9 promoter act | NPC1 promoter act | SMN2 splice enh
CCCCC(=O)/C=C/n1c(=S)oc2ccccc21 | 2.4µM* | -4% | -35% | -19% | -6%[1.84 µM]
COc1ccc(C(=O)Nc2ccccc2C(=O)Nc2ccncc2)cc1 | 1.7µM* | / | ? | ? | /
c1ccc(CSc2nnc(-c3cccnc3)o2)cc1 | ? | -2% | ? | ? | ?
Cc1ccc(S(=O)(=O)Nc2nc(C)c(C(=O)Nc3ccccc3)s2)cc1 | -18% | 4% | 1% | -3% | ?
Oc1ccccc1/C=N/Nc1ccccc1 | 7.6µM* | -8% | 26% | -3% | -4%
C/C(=N\NC(=O)c1cc2ccccc2cc1O)c1ccc(C)o1 | 9.5µM* | / | ? | 27% | /
CN1CCN(c2ccc(NC(=O)c3ccc4c(c3)OCCO4)cc2)CC1 | 6µM* | 1% | 3.2µM* | 2.2µM* | 11µM*
O=C(CN1C(=O)c2ccccc2C1=O)[C@@H](O)CN1C(=O)c2ccccc2C1=O | / | -5%[7.66 µM] | / | / | 7%[9.22 µM]
Cc1ccc(CCNC(=O)C2CC(c3ccccc3[N+](=O)[O-])=NO2)cc1 (centres undefined) | -1% | 0% | -4% | -2% | -6%
Cn1c(C(=O)Nc2ccc3c(c2)OCO3)cc2sccc21 | 3.4µM* | -4% | 1.6µM* | 1.4µM* | 13µM*
COc1ccc(N2CCN(C(=O)c3cccc(NC(=O)c4nsc5ccccc45)c3)CC2)cc1 | 9.5µM* | / | / | / | /
Oc1cc(-c2ccc(N3CCCCC3)nc2)cc2cccnc12 | ? | / | 4% | 10% | /
O=C(Nc1ccc([N+](=O)[O-])cc1)Nc1ccon1 | 1% | / | -16% | -12% | /
Fc1cccc(Cl)c1CN1CCN(c2nc3ccccc3s2)CC1 | 5.4µM* | / | 2.5µM* | 2.5µM* | /
O=C(NN1C(=O)/C(=C/c2cc([N+](=O)[O-])ccc2O)SC1=S)c1ccccc1O | ? | / | 8% | -1% | /
CC(C)CN(C)C(=O)CCc1nnc(Cc2cccc(C(F)(F)F)c2)o1 | 24µM* | 0% | 2.8µM* | ? | /
CCc1cccc(NC(=O)c2ccc3c(=O)n4c(nc3c2)CCCCC4)c1 | 13µM* | / | 23% | ? | /
CC[C@H](C)[C@H]1O[C@]2(CC[C@@H]1C)C[C@@H]1C[C@@H](C/C=C(\C)[C@H](O[C@@H]3C[C@H](OC)[C@H](O[C@@H]4C[C@H](OC)[C@@H](O)[C@H](C)O4)[C@H](C)O3)[C@@H](C)/C=C/C=C3\CO[C@@H]4[C@H](O)C(C)=C[C@@H](C(=O)O1)[C@]34O)O2 | / | / | / | / | -101%
O=C(CCCc1nc(-c2ccco2)no1)Nc1ccccc1[N+](=O)[O-] | 7% | / | / | / | /
O=C(CSc1nc2nccnc2c(=O)n1CCc1c[nH]c2ccccc12)Nc1ccc(F)cc1 | -5% | / | / | / | /
CCCS(=O)(=O)N1CCC(C(=O)NC2CCC(C)CC2)CC1 (centres undefined) | -16% | / | 4µM* | ? | /
